A number with no mark means an inactive call. Results filed as inconclusive are left out. A call without a number means that no potency is given here. Activity calls are given as the source filed them. Unless noted, calls come from the whole dose curve; as a rule, active = well fitted curve in the direction sought with a large enough effect; inconclusive = small, poorly fitted or top-dose-only effect, or another doubt; inactive = no such curve, though single readings can be large; an effect the other way counts as inactive or inconclusive.
Legend:
[1] = test system: SKOV3; test: Primary qHTS to identify gynecologic anti-cancer compounds using libraries of approved drugs and bioactive compounds (AID 1345084); conditions: Gynecologic cancer cell panel viability, ATPlite luminescence, 48 h; series mostly up to 57.5 µM; note: nearly all actives have a fitted effect of over 55% in size
Outline: (§1)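 Cell viability after 48 h drug treatment, ATPlite luminescence readout; five doses.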

[2] = test system: Tov-21-G; test: as above; conditions: Gynecologic cancer cell panel viability, ATPlite luminescence, 48 h; series mostly up to 57.5 µM
Outline: as §1

[3] = test system: Tov112D; test: as above; conditions: Gynecologic cancer cell panel viability, ATPlite luminescence, 48 h; series mostly up to 57.5 µM
Outline: as §1

[4] = Drug repurposing screens with cells derived from glioblastoma tumor samples (AID 1345199); conditions: GBM patient neurospheres viability, ATP luminescence, 48 h; note: nearly all actives have a fitted effect of over 40% in size; note: potency is the fitted concentration of half-maximal effect
Outline: (§2)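 Primary testing used CD133+ neurospheres from four GBM patients, seven concentrations, 48 h exposure and ATP-based viability; confirmation added three slower-growing patient lines.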

[5] = test system: astro; test: as above; conditions: viability, ATP luminescence, 48 h; series mostly up to 45.9 µM
Outline: as §2

[6] = molecular target: Nuclear receptor subfamily 1 group I member 2 (Rattus norvegicus) (UniProt Q9R1A7); test: qHTS assay for small molecule activators of the rat pregnane X receptor (rPXR) signaling pathway (AID 651751; call rule not given here); conditions: rPXR reporter cells, luciferase (One-Glo), 24 h
Sequence of Nuclear receptor subfamily 1 group I member 2 (Rattus norvegicus) (Q9R1A7 whole entry, looked up): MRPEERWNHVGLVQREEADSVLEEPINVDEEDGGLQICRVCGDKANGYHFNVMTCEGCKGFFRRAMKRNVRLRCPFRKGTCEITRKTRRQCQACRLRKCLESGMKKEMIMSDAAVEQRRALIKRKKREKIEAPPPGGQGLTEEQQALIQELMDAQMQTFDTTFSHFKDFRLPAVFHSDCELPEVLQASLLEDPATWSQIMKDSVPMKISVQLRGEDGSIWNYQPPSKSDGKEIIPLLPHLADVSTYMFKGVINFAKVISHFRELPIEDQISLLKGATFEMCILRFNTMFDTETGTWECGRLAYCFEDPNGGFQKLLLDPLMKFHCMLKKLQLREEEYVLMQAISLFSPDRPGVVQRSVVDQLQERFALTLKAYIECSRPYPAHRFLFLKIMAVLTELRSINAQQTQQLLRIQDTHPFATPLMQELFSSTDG

[7] = qHTS assay for small molecule activators of the human pregnane X receptor (PXR) signaling pathway (AID 720659; call rule not given here)
[8] = at 45.9 µM (top of the series), tumour line B
[9] = at 45.9 µM (top of the series), tumour line D
[10] = at 46 µM (top of the series), tumour line A
[11] = at 46.1 µM (top of the series), tumour line C
[12] = at 20 µM (top of the series), tumour line C
[13] = at 21.2 µM (top of the series), tumour line B
[14] = at 21.2 µM (top of the series), tumour line D
[15] = at 21.3 µM (top of the series), tumour line A

Compound | Potency [1] | Potency [2] | Potency [3] | activity, negative = cell killing [4, 8] | activity, negative = cell killing [4, 9] | activity, negative = cell killing [4, 10] | activity, negative = cell killing [4, 11] | Potency [5] | activity, negative = cell killing [4, 12] | activity, negative = cell killing [4, 13] | activity, negative = cell killing [4, 14] | activity, negative = cell killing [4, 15] | Potency ([4]; tumour line A) | max response [6] | outcome [7]
CCCCC(CC)COC(=O)/C=C/c1ccc(OC)cc1 (stereo unspecified) | inactive | inactive | inactive | -11.8% | -6.07% | -26.1% | 6.67% | inactive |  |  |  |  |  |  | 
OCc1ccccn1 | inactive | inactive | inactive | -0.907% | 14.9% | -24% | -5.53% | inactive |  |  |  |  |  |  | 
CC(O)Cn1cnc2c1c(=O)n(C)c(=O)n2C (stereo unspecified) | inactive | inactive | inactive |  |  |  |  | inactive | 7.77% | -9.45% | -12.1% | -14.4% |  |  | 
CC(=O)NO | inactive | inactive | inactive | -7.52% | -5.2% | -11.7% | 11.5% | inactive |  |  |  |  |  |  | 
CCc1ccc(C(=O)C(C)CN2CCCCC2)cc1 (stereo unspecified) | inactive | inactive | inactive | -6.35% | -22.1% |  | -19% | inactive |  |  |  |  | 17.8 µM (active) |  | 
CCN1CCN(C(=O)N[C@@H](C(=O)N[C@@H]2C(=O)N3C(C(=O)O)=C(CSc4nnnn4C)CS[C@H]23)c2ccc(O)cc2)C(=O)C1=O | inactive | inactive | inactive | -8.4% | 9.51% | -15% | 0.963% | inactive |  |  |  |  |  |  | 
CCOc1cc(OCC)c(C(=O)CCC(=O)O)cc1OCC | inactive | inactive | inactive | -2.96% | -2.05% | -23.5% | -10.2% | inactive |  |  |  |  |  |  | 
Cc1ccc(O)c([C@H](CCN(C(C)C)C(C)C)c2ccccc2)c1 | inactive | inactive | inactive | -18% |  |  | -1.49% | inactive |  |  |  |  | 3.98 µM (active) |  | 
Cn1c(=O)c2[nH]c(Br)nc2n(C)c1=O | inactive | inactive | inactive | -10.3% | -8.55% |  | -9.05% | inactive |  |  |  |  |  |  | 
O=C(O)CCC(=O)Nc1ccc(S(=O)(=O)Nc2nccs2)cc1 | inactive | inactive | inactive |  |  |  |  | inactive | -5.75% | 2.8% | -10.2% | -13.6% |  |  | 
Cc1ccc(-c2ncc(Cl)cc2-c2ccc(S(C)(=O)=O)cc2)cn1 | inactive | inactive | inactive | -0.088% | -1.02% |  | -0.632% | inactive |  |  |  |  |  |  | 
COc1ccc(/C=N/NC(=O)c2ccncc2)cc1OC | inactive | inactive | inactive | -3.24% | -6.28% |  | -25% | inactive |  |  |  |  |  |  | 
CCCCCCCCCCCCCC(=O)OC(C)C | inactive | inactive | inactive | 8.22% | -15.3% | -17.4% | 3.73% | inactive |  |  |  |  |  | 2.24% | inactive
CCOc1ccccc1OCCN[C@H](C)Cc1ccc(OC)c(S(N)(=O)=O)c1 | inactive | inactive | inactive | -15.7% | -16.9% |  | -16.6% | inactive |  |  |  |  | 35.5 µM (active) |  | 
Cc1cn([C@H]2C[C@H](F)[C@@H](CO)O2)c(=O)[nH]c1=O | inactive | inactive | inactive | -16.6% | -21.3% |  | -27% | inactive |  |  |  |  |  |  | 
Cc1ncc(CO)c(C=O)c1O | inactive | inactive | inactive | 6.81% | -6.02% | -26.4% | 7.46% | inactive |  |  |  |  |  |  | 
Cc1cc(NS(=O)(=O)c2ccc(N)cc2)nc(C)n1 | inactive | inactive | inactive | -14.8% | -16.4% | -27.1% | -10.5% | inactive |  |  |  |  |  |  | 
C[C@@H](O)[C@H]1C(=O)N2C(C(=O)O)=C([C@H]3CCCO3)S[C@H]12 | inactive | inactive | inactive | -7.31% | -12.1% |  | -5.94% | inactive |  |  |  |  |  |  | 
COc1cc(C(=S)N2CCOCC2)ccc1O | inactive | inactive | inactive | -7.92% | 6.32% | -27.5% | -22.1% | inactive |  |  |  |  |  |  | 
CCCCCCCCCCCCSCCOCCO | inactive | inactive | inactive | -1.92% | -19.1% |  | 9.86% | inactive |  |  |  |  | 35.5 µM (active) |  | 

From PubChem BioAssay (NCATS)
